In PubChem BioAssay one finds log fold change Tl+ flux data, which are given here for 24 compounds.

What all share (test): BK channel mutant inhibitors and activators – cell-based, U2OS BacMam, thallium flux, beta subunits, selectivity assay, profiling panel (AID 1259406);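 note: initial slope of Thallos dye fluorescence rise after thallium is added; log ratio against the mean of 0.3% DMSO vehicle wells on the same plate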
The subject of assay [1] is F380Y. Conditions: U2OS BacMam BK variants, at 30 µM.
In assay [2] the test system is F380Y/beta1. Conditions: U2OS BacMam BK variants, at 30 µM.
The subject of assay [3] is F380Y/beta2Delta. Conditions: U2OS BacMam BK variants, at 30 µM.
For assay [4], the system named is F380Y/beta4. Conditions: U2OS BacMam BK variants, at 30 µM.
Assay [5] concerns the target Calcium-activated potassium channel subunit alpha-1 (Homo sapiens) + Leucine-rich repeat-containing protein 26 (Homo sapiens) (UniProt Q12791+Q2I0M4). Conditions: U2OS BacMam BK variants, F380Y/Slo1WT/gamma1, at 30 µM.
In assay [6] the test system is R275C. Conditions: U2OS BacMam BK variants, at 30 µM.
The test system of assay [7] is R275C/beta1. Conditions: U2OS BacMam BK variants, at 30 µM.
Assay [8] relates to R275C/beta2Delta. To be noted: U2OS BacMam BK variants, at 30 µM.
Assay [9] deals with R275C/beta4. To be noted: U2OS BacMam BK variants, at 30 µM.
Assay [10] has as its system R275C/Slo1WT/beta2. To be noted: U2OS BacMam BK variants, at 30 µM.

Each structure is given as a SMILES string. Unmarked numbers belong to inactive results. Calls of active or inactive are those of the source.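 Rule for the calls: active = thallium flux through the channel raised or lowered by more than 3 SD from vehicle-only wells, actives on both sides; inactive = the rest.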

Calcium-activated potassium channel subunit alpha-1 (Homo sapiens) + Leucine-rich repeat-containing protein 26 (Homo sapiens), sequence (Q2I0M4 whole entry, looked up, one chain of several): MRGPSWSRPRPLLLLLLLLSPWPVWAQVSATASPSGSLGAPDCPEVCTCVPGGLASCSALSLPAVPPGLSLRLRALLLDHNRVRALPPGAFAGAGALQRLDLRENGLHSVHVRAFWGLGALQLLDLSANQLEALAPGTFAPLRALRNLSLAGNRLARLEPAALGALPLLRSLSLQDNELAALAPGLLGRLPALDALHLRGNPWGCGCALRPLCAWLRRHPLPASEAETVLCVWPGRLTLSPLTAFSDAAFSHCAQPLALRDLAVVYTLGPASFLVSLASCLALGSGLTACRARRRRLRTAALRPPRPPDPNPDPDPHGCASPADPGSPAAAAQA

`CSc1nnc(SCC(=O)c2ccc3c(c2)OCCO3)s1`: the log fold change Tl+ flux in assay [1] was -0.00388; in [2], -0.019; in assay [3], -0.0362; in assay [4], -0.049; in assay [5], -0.0346; in [6], -0.06. For the same compound, the log fold change Tl+ flux was -0.119 (active) in assay [7], -0.146 (active) in assay [8], -0.0816 (active) in assay [9] and -0.0418 in assay [10].

Regarding `COCc1cc(=O)[nH]c(SCC(=O)c2ccc(-c3ccccc3)cc2)n1`, the log fold change Tl+ flux in assay [1] is 0.0542; in assay [2] it was 0.0105; in assay [3] it was 0.0138; in assay [4], -0.000638; in [5], 0.0335; in assay [6], 0.0131. For the same compound, the log fold change Tl+ flux in assay [7] is -0.0427; in assay [8], 0.032; in assay [9] it was 0.0252; in assay [10] it was -0.000518.

With `Cc1nc(-c2ccc(S(=O)(=O)N3CCCN(c4ccc(C(F)(F)F)cn4)CC3)s2)cs1`, the log fold change Tl+ flux is 0.00624 in assay [1]; -0.00592 in assay [2]; -0.0273 in assay [3]; -0.105 (active) in [4]; 0.00148 in [5]; -0.0736 in [6]. In addition, the log fold change Tl+ flux was -0.0131 in assay [7], -0.0332 in assay [8], -0.00508 in assay [9] and 0.0123 in assay [10].

On to `C=CCNC(SC)=C(C#N)C(N)=O`, for which the log fold change Tl+ flux in [1] is -0.000365; in assay [2], -0.02; in assay [3] it was 0.0377; in assay [4], -0.0612; in assay [5] it was 0.0338; in assay [6], -0.0174. In addition, the log fold change Tl+ flux was -0.038 in [7], 0.00669 in [8], -0.0131 in assay [9] and -0.00229 in [10].

In the case of `COc1cccc(C(=O)Nc2cc(F)c(Br)cc2F)c1`, the log fold change Tl+ flux in assay [1] was -0.0206; in [2] it was -0.0212; in assay [3], -0.00467; in assay [4], -0.0131; in [5], -0.0252; in assay [6] it was -0.0759. The log fold change Tl+ flux is -0.106 in assay [7], -0.0756 in [8], -0.0731 in [9] and -0.0319 in [10].

For `Cc1cc(C(=O)N2CCN(c3ncccc3C#N)CC2)no1`, the log fold change Tl+ flux in assay [1] was -0.0195; in assay [2], 0.00841; in assay [3], -0.0191; in [4], 0.032; in [5], -0.00848; in [6], 0.011. Besides, the log fold change Tl+ flux in assay [7] is 0.022; in [8], 0.0483; in assay [9], 0.00374; in assay [10], 0.00615.

`CCC(=NOc1ccc(C(F)(F)F)cn1)c1ccc(-c2ccccc2F)cc1`: the log fold change Tl+ flux was 0.147 (active) in [1]; -0.0225 in assay [2]; 0.0209 in [3]; -0.0257 in assay [4]; -0.0559 in assay [5]; -0.0194 in [6]. The log fold change Tl+ flux is 0.00871 in assay [7], 0.0154 in [8], 0.0265 in [9] and -0.0112 in [10].

On to `O=S(=O)(CCN1CCN(Cc2ccccc2)CC1)c1ccc(F)cc1`, for which the log fold change Tl+ flux in [1] is -0.000988; in [2], 0.0135; in [3], 0.0237; in assay [4] it was 0.0241; in assay [5], 0.000113; in [6], 0.0486. Also, the log fold change Tl+ flux in assay [7] is 0.0249; in [8] it was 0.00728; in [9] it was 0.0441; in [10], -0.0289.

As to `Cc1cc(CNCC(O)C(F)(F)F)no1` (stereo not given), the log fold change Tl+ flux in assay [1] was -0.0368; in assay [2], 0.043; in assay [3], -0.0229; in [4], 0.06; in assay [5] it was 0.018; in assay [6], 0.0241. For the same compound, the log fold change Tl+ flux in [7] is -0.0759; in assay [8], -0.018; in assay [9], 0.0165; in assay [10], 0.0726.

Turning to `O=C(O)C(Cc1ccccc1[N+](=O)[O-])=NNc1ccccc1`, the log fold change Tl+ flux was 0.0136 in assay [1]; 0.0239 in [2]; 0.0162 in assay [3]; 0.0888 in assay [4]; 0.0895 in assay [5]; 0.0387 in assay [6]. Also, the log fold change Tl+ flux in [7] is 0.0681; in assay [8], 0.0201; in assay [9] it was 0.0231; in assay [10], 0.00699.

On to `COC(=O)C(C#N)=CN(C)C`, for which the log fold change Tl+ flux was 0.0153 in assay [1]; 0.000638 in [2]; 0.00933 in assay [3]; 0.0217 in assay [4]; -0.0293 in [5]; 0.0113 in [6]. For the same compound, the log fold change Tl+ flux was 0.0127 in [7], 0.0244 in assay [8], -0.00979 in assay [9] and -0.0171 in [10].

For the compound `O=C(CCn1nc(-c2ccc(F)cc2)ccc1=O)NCc1ccccc1`, the log fold change Tl+ flux in assay [1] is 0.0369; in assay [2], 0.0341; in assay [3] it was 0.06; in assay [4], -0.00672; in assay [5] it was 0.0366; in assay [6], 0.021. Besides, the log fold change Tl+ flux in assay [7] was 0.0385; in [8] it was 0.0213; in assay [9] it was 0.037; in assay [10] it was 0.000143.

As to `N#Cc1cc(-c2ccccc2)oc1NC(=O)c1cccs1`, the log fold change Tl+ flux in assay [1] was -0.0586; in assay [2], 0.0261; in assay [3], 0.0131; in assay [4], 0.0109; in [5], 0.0363; in [6] it was 0.00241. Further, the log fold change Tl+ flux is -0.0262 in [7], 0.0138 in [8], -0.00555 in assay [9] and 0.0278 in assay [10].

On to `O=C(Nc1c(S(=O)(=O)c2ccccc2)csc1Br)c1ccccc1Cl`, for which the log fold change Tl+ flux is -0.0373 in assay [1]; 0.0138 in [2]; -0.0509 in [3]; 0.0338 in assay [4]; 0.0104 in assay [5]; -0.0217 in [6]. Moreover, the log fold change Tl+ flux in assay [7] was 0.0155; in assay [8], -0.0307; in assay [9], 0.00756; in assay [10], 0.0177.

As for `COC(=O)c1cc(S(=O)(=O)N(Cc2ccc(OC)cc2)Cc2cccn2C)oc1C`, the log fold change Tl+ flux in assay [1] was -0.118 (active); in assay [2], -0.0838 (active); in [3] it was -0.0509; in [4] it was -0.483 (active); in assay [5], -0.414 (active); in assay [6], -0.56 (active). The log fold change Tl+ flux is -0.496 (active) in assay [7], -0.122 (active) in assay [8], -0.289 (active) in [9] and -0.135 (active) in assay [10].

Consider `O=C1CSC(=S)N1N=Cc1cccnc1`, for which the log fold change Tl+ flux in assay [1] is 0.0409; in [2] it was 0.00585; in [3], 0.0225; in assay [4], 0.0146; in assay [5] it was 0.0179; in assay [6], 0.0256. Further, the log fold change Tl+ flux in assay [7] is -0.0433; in assay [8] it was 0.0173; in [9], 0.00843; in assay [10] it was -0.022.

`COC(=O)c1cncc(Br)c1`: the log fold change Tl+ flux in assay [1] was -0.0118; in assay [2], 0.012; in assay [3], 0.0106; in assay [4], -0.0443; in assay [5], -0.0357; in assay [6] it was -0.0441. Moreover, the log fold change Tl+ flux in assay [7] was -0.0547; in assay [8], -0.0215; in assay [9], -0.021; in assay [10], -0.0413.

As to `N=c1c(C(N)=O)cc2c(=O)n3ccccc3nc2n1Cc1ccco1`, the log fold change Tl+ flux was 0.0339 in [1]; -0.0185 in assay [2]; 0.0123 in [3]; -0.019 in assay [4]; -0.0157 in [5]; 0.0321 in [6]. The log fold change Tl+ flux was -0.0587 in [7], -0.00823 in [8], -0.00879 in assay [9] and 0.0143 in [10].

For `O=C(c1ccccc1)c1ccc2c(c1)Cc1ccccc1-2`, the log fold change Tl+ flux in assay [1] is 0.00926; in assay [2], -0.00651; in [3] it was 0.0385; in assay [4], -0.103 (active); in [5], -0.0649; in assay [6] it was -0.0862 (active). In addition, the log fold change Tl+ flux was -0.0486 in assay [7], -0.00396 in [8], 0.00762 in assay [9] and -0.0152 in [10].

With `COC(=O)C1=C(C)NC(C)=C(C(=O)OC)C1c1ccccc1`, the log fold change Tl+ flux in assay [1] was -0.0145; in assay [2], 0.00442; in assay [3], -0.0123; in [4], 0.0301; in assay [5], 0.0229; in assay [6] it was 0.00578. The log fold change Tl+ flux in [7] is 0.033; in assay [8], -0.018; in assay [9], 0.0507; in assay [10], 0.0172.

Turning to `COc1ccc(Oc2ccc([N+](=O)[O-])cc2C2=NC(=CN(C)C)C(=O)O2)cc1`, the log fold change Tl+ flux in assay [1] is -0.0336; in [2] it was -0.0257; in assay [3] it was -0.0604; in [4] it was -0.00321; in [5], -0.0547; in assay [6], -0.0108. The log fold change Tl+ flux was -0.015 in assay [7], -0.0321 in [8], -0.00628 in assay [9] and -0.0407 in assay [10].

On to `CCOC(=O)c1cc(NC(=O)CC(C)(C)CC(=O)O)ccc1N1CCCCC1`, for which the log fold change Tl+ flux in assay [1] is 0.0551; in assay [2], 0.0365; in [3] it was 0.0312; in [4], 0.0131; in assay [5] it was -0.0575; in assay [6] it was 0.0216. In addition, the log fold change Tl+ flux is 0.0587 in assay [7], 0.0261 in assay [8], 0.0168 in [9] and 0.00209 in assay [10].

`CCCCCCCCCCCC(=O)N1CC(=O)NC(=O)C1`: the log fold change Tl+ flux in [1] was -0.0479; in assay [2], -0.037; in [3], -0.0133; in [4] it was -0.0202; in [5], 0.0655; in assay [6], -0.0151. Moreover, the log fold change Tl+ flux in assay [7] is -0.0193; in assay [8], 0.0154; in [9], -0.0342; in assay [10], 0.0104.

Take `Cn1cnc([N+](=O)[O-])c1Sc1cccs1`: the log fold change Tl+ flux in assay [1] is 0.0486; in [2] it was 0.0187; in [3] it was 0.0459; in [4] it was 0.0453; in [5] it was 0.029; in assay [6], 0.00916. Moreover, the log fold change Tl+ flux is 0.0118 in [7], 0.0288 in assay [8], 0.0285 in assay [9] and 0.0293 in [10].
